Results as given in PubChem BioAssay AID652104 (National Center for Advancing Translational Sciences (NCATS), 2013).
About 7,200 (1.8%) of roughly 410,000 compounds were called active. Another 7% or so got no clear call; they are omitted. The full list was thinned out, with actives kept by preference. Values without a mark were called inactive. Calls follow the shape of the dose curve; as a rule, active = well fitted activation curve with a large enough effect; inconclusive = small, poorly fitted or top-dose-only effect, or another doubt; inactive = no such curve, though single readings can be large or run the other way.

assay: qHTS of TDP-43 Inhibitors; conditions: TDP-43 expressing yeast growth rescue, BacTiter-Glo, 24 h; series mostly up to 46.1 µM; growth rescue (activation): at the top concentration; also: nearly all actives have a fitted effect of over 50% in size; as to growth rescue (activation): % of control where 0% means no effect
In short: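 Readout is BacTiter-Glo luminescence of cell growth, so inhibitors register as activators. TDP-43-expressing yeast at OD600=0.02 in galactose medium, after raffinose pregrowth to mid-log, were incubated with compound for 24 hr at 30 deg C.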
Potency is read from the fitted curve at half-maximal effect.

| Compound | growth rescue (activation) | Potency |
| --- | --- | --- |
| COc1ccc(NC(=O)CSc2ncnc3[nH]ncc23)cc1 | -35.9% | – |
| CCCCOC(=O)/C(C#N)=C/c1ccc(-c2cccc(C(F)(F)F)c2)o1 | 24.7% | – |
| COc1cccc(-c2nnc3n(CCc4ccccc4)c(=O)c4ccccc4n23)c1O | 8.42% | – |
| O=C(c1ccc(Cl)nc1)N1CCN(S(=O)(=O)c2ccc3c(c2)OCCO3)CC1 | 5.83% | – |
| CCS(=O)(=O)N1CCC(n2c(C)nc3cccnc32)CC1 | 24.4% | – |
| Cc1ccc(C=O)c([B-](F)(F)F)c1 | – | 11.2 µM (active) |
| Cc1nnc(SCC(=O)NCc2ccccc2Cl)c2nn(-c3ccccc3)c(C)c12 | 5.44% | – |
| Cc1ccccc1NC(=O)c1c(NC(=O)c2ccccc2F)sc2c1CCC(C)C2 (stereo not given) | 18.8% | – |
| COc1ccc2c(CC(=O)NNC(=O)c3ccccc3F)coc2c1 | -11.2% | – |
| CCOC(=O)N1CCC(NC(=O)c2cnn(-c3cccc(C)c3)c2C2CCN(C(=O)OC(C)(C)C)CC2)CC1 | -5.08% | – |
| Cc1sc2ncnc(N3CCC(C(=O)Nc4ccc(F)cc4Cl)CC3)c2c1C | – | 15.8 µM (active) |
| CCN(CC)C(=O)CSc1ncnc2c1cnn2-c1ccccc1 | – | 15.8 µM (active) |
| Cc1cc(NC(=O)C2CCC(CNS(=O)(=O)c3ccc(Br)s3)CC2)ccc1Br (stereo not given) | 11.5% | – |
| Nc1ccccc1Sc1ccc(C(F)(F)F)cc1[N+](=O)[O-] | – | 11.2 µM (active) |
| O=C(c1ccco1)N1CCN=C1SCc1cccc(Cl)c1 | 4.84% | – |
| CC(C)CC(=O)N/C(N)=N/c1nc2ccccc2s1 | – | 15.8 µM (active) |
| COc1cccc(N2CCN(S(=O)(=O)c3ccc4c(c3)CCCN4C(C)=O)CC2)c1 | 14.5% | – |
| COC(=O)c1sc(=S)n(-c2ccc(Cl)cc2)c1C | – | 12.6 µM (active) |
| CCCn1c(C(C)Nc2nc(-c3ccc(C)cc3)cs2)nc2cc(Cl)c(N3CCCCC3)cc21 (stereo not given) | -2.21% | – |
| COc1ccc(CNC(=O)CSc2n[nH]c(-c3ccc(F)cc3)n2)cc1 | 3.73% | – |
| CC(C)C[C@@H]1Cc2[nH][nH]c(=O)c2[C@H](CCc2ccccc2)O1 | 6.76% | – |
| O=C(NCc1nnnn1-c1ccc(Cl)cc1)c1ccc2c(c1)OCO2 | 20.1% | – |
| Cc1cccc(Cn2c(SCc3ccc(C(=O)N4CCC(C)CC4)cc3)nc3ccncc32)c1 | -2.39% | – |
| COc1ccccc1NC(=O)c1oc2ccccc2c1NC(=O)C(C)C | 15.9% | – |
| Cc1ccc(-c2ccc(CCC(=O)O)n2-c2ccc(C(N)=O)cc2)cc1 | 24.7% | – |
| Cc1ccc(-c2ccc(/C=C(\C#N)C(N)=S)o2)c([N+](=O)[O-])c1 | – | 22.4 µM (active) |
| COc1ccc(N2CCN(C3=NS(=O)(=O)C(c4cccc(Br)c4)=C3C)CC2)cc1 | 15.8% | – |
| COc1ccc(C2CC(c3cccs3)=Nc3ccccc3S2)cc1OC (stereo not given) | 16.7% | – |

| Compound | growth rescue (activation) | Potency |
| --- | --- | --- |
| Cc1ccc(OCC(=O)Nc2ccc3oc(=O)ccc3c2)cc1C | 8.17% | – |
| CCN(C(=O)CSc1nnc(C)n2c1cc1occc12)c1ccccc1 | 0% | – |
| Cn1c(=O)c2c(-c3ccccc3Br)n(Cc3ccccc3)cc2n(C)c1=O | – | 22.4 µM (active) |
| O=C(CSc1ccc(-c2ccc(F)cc2)nn1)Nc1ccc2c(c1)OCCO2 | 17.7% | – |
| COc1ccc(-c2noc(CSc3nc4ccc(C)cc4[nH]3)n2)cc1 | 8.72% | – |
| CCC(=O)N1CCc2cc(Br)cc(S(=O)(=O)CCC(=O)NCc3ccccc3OC)c21 | 2.93% | – |
| O=C1C2C3C=CC(C4CC34)C2C(=O)N1c1nccs1 (stereo not given) | 21.6% | – |
| CC(=O)Nc1cc(C(=O)NCc2ccc(F)cc2Cl)ccc1Sc1ccc(Cl)cc1 | – | 11.2 µM (active) |
| O=C1C(=O)N(CC2COc3ccccc3O2)c2ccccc21 (stereo not given) | – | 28.2 µM (active) |
| Cc1cc(NC(=O)CSCc2nc(-c3cccc(Cl)c3)oc2C)no1 | -9.69% | – |
| CC(=O)N1CCc2cc(S(=O)(=O)NC(Cc3ccccc3)C(=O)NCc3ccc(C)cc3)ccc21 (stereo not given) | 12.9% | – |
| Nc1nc(Nc2ccccc2F)nc(NC2CCCCC2)c1[N+](=O)[O-] | -5.06% | – |
| CCN(C(=O)CSc1ncnc2c1cnn2-c1ccccc1)C1CCS(=O)(=O)C1 (stereo not given) | -4.49% | – |
| COc1cc2c(cc1OC)C(c1cccc([N+](=O)[O-])c1)=NCC2 | -0.116% | – |
| CCCCNc1c(-c2ccc(OC)c(Sc3ccc(OC)cc3)c2)nc2ccc(Cl)cn12 | – | 17.8 µM (active) |
| CC(C)OP(=O)(OC(C)C)C(Nc1ccccc1)c1cccc([N+](=O)[O-])c1 (stereo not given) | -9.78% | – |
| Cc1ccc(C(=O)OCC(=O)NC2CCCCCCC2)cc1C | 17.2% | – |
| Cc1c(-c2nc(-c3ccc4c(c3)OCO4)no2)nnn1-c1ccc(Br)cc1F | 13.5% | – |
| CCOc1ccccc1NC(=O)Cn1c(=O)n(Cc2ccccc2)c(=O)c2c(C)c(C(=O)N(C)C)sc21 | 29.5% | – |
| COc1ccc(CCNC(=O)c2ccc3c(c2)nc(C)n3-c2ccc(Br)cc2)cc1OC | 11.1% | – |
| CCc1ccc(C2C(C(=O)Nc3ccccc3)=C(C)Nc3c(C(=O)Nc4ccc(C)cc4)cnn32)cc1 (stereo not given) | 8.86% | – |
| CC(C)c1ccc(Nc2nnc(SCC(=O)c3nnc(-c4ccccc4)o3)s2)cc1 | – | 20 µM (active) |
| Cc1cccc(NC(=O)N2CCN(C)c3ncccc32)c1C | 19.7% | – |
| CCn1c2c(c(=O)n3ncc(C(=O)N4CCN(c5ccccc5)CC4)c13)CN(Cc1ccc(OC)cc1)CC2 | -0.166% | – |
| COC(=O)c1sc(N)c(C(=O)OC)c1COC(=O)CNS(=O)(=O)c1ccc(C)cc1 | 17.9% | – |
| O=C1Nc2ccc([N+](=O)[O-])cc2C1=Nc1cccc(CO)c1 | -7.38% | – |
| CCOc1ccccc1C(=O)Nc1ccc2c(c1)N(C)C(=O)c1ccccc1S2 | 10.1% | – |
